Assay results taken from PubChem BioAssay (NCATS).
Records with an inconclusive call do not appear. Values without a mark were called inactive. Calls come from the whole dose curve; as a rule, active = well fitted inhibition curve with a large enough effect; inconclusive = small, poorly fitted or top-dose-only effect; inactive = flat fitted curve, though single readings scatter.

test system: CP269; assay: qHTS profiling for inhibitors of Plasmodium falciparum proliferation (AID 504749);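 note: 0% = DMSO vehicle and full inhibition = artemisinin control; nearly all actives have a fitted effect of over 60% in size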; conditions: P. falciparum in erythrocytes, SYBR Green DNA, 72 h; series mostly up to 28.7 µM; activity, negative = inhibition: at the top concentration
How it was run: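 In a 72 h erythrocytic culture (37 C, humidified, 5% CO2) at 2.5% hematocrit and 0.3% starting parasitemia, compounds were tested; SYBR Green I in detergent lysis buffer stained parasite DNA overnight.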

Compound	activity, negative = inhibition
C#C[C@]1(O)CC[C@H]2[C@@H]3CCc4cc(OC)ccc4[C@H]3CC[C@@]21C	-1.24%
Cc1cc(C)cc(OCC2CNC(=O)O2)c1 (centres undefined)	-5.65%
Cc1cc(NS(=O)(=O)c2ccc(N)cc2)nc(C)n1	-7.98%
FC(F)(F)C(F)(F)C(F)(F)C(F)(F)C(F)(F)C(F)(F)C(F)(F)C(F)(F)Br	-2.51%
CC(=O)NC(=O)c1ccccc1O	-0.81%
O=C(O)C(Cc1cc(I)c(O)c(I)c1)c1ccccc1 (centres undefined)	4.88%
O=C(O)c1ccc(S(=O)(=O)N(Cl)Cl)cc1	6.23%
CC(=O)Nc1ccc(OCC(O)CNC(C)C)cc1 (centres undefined)	10.1%
O=S(=O)(O)c1ccc(O)cc1	3.64%
C=C[C@@]1(C)CC(=O)[C@]2(O)[C@@]3(C)[C@@H](O)CCC(C)(C)[C@@H]3[C@H](O)[C@H](OC(C)=O)[C@@]2(C)O1	3.74%
CCC1Nc2cc(Cl)c(S(N)(=O)=O)cc2S(=O)(=O)N1 (centres undefined)	-7.37%
CC(=O)OCC(=O)[C@H]1CC[C@H]2[C@@H]3CCC4=CC(=O)CC[C@]4(C)[C@H]3CC[C@]12C	6.24%
CC(C)Nc1cccnc1N1CCN(C(=O)c2cc3cc(NS(C)(=O)=O)ccc3[nH]2)CC1	-5.2%
COc1cc(C(=O)NCc2ccc(OCCN(C)C)cc2)cc(OC)c1OC	-10.6% [at 12.8 µM]
Nc1ccc(C(=O)NCC(=O)O)cc1	9.33% [at 12.8 µM]
CCC(CC)(CC(=O)Nc1cccc(/C=C/c2nc(C3CCC3)cs2)c1)C(=O)O	-8.43%
CCCCCCCCCCCCCCCC(=O)O	-9.25%
Nc1nc(N)c(-c2ccccc2)s1	1.33%
COc1ccc(C(=O)c2ccccc2O)c(O)c1	-9.26% [at 12.8 µM]
C#C[C@]1(OC(C)=O)CC[C@H]2[C@@H]3CCC4=C/C(=N/O)CC[C@@H]4[C@H]3CC[C@@]21CC	-3.5%

Compound	activity, negative = inhibition
CCNC(=O)/C=C/c1cccc(Br)c1	1.03%
Cc1ccccc1OCC(O)CO (centres undefined)	-0.114%
CC(=O)NCCCCCC(=O)O	-11.4%
c1ccc(CC2=NCCN2)cc1	6.38% [at 12.8 µM]
NS(=O)(=O)Cc1noc2ccccc12	4.01%
CCCN(CCC)S(=O)(=O)c1ccc(C(=O)O)cc1	4.38%
O=C(O)P(=O)(O)O	0.37%
CC[C@H](c1ccc(O)cc1)[C@@H](CC)c1ccc(O)cc1	-6.54% [at 12.8 µM]
CCCCC(CC)COC(=O)/C=C/c1ccc(OC)cc1 (centres undefined)	6.9%
CCOC(=O)c1ccc(N)cc1	4.74% [at 12.8 µM]
OCc1ccccn1	-7.22%
CCCCc1cc2ccccc2c(OCCN(C)C)n1	-9.25% [at 12.8 µM]
CC(C)Cn1cnc2c1c(=O)n(C)c(=O)n2C	-1.3%
CCCCNC(=O)NS(=O)(=O)c1ccc(N)cc1	-3.05%
O=C(O)Cc1csc(-c2ccc(Cl)cc2)n1	-0.288%
CC(=O)Nc1ncc([N+](=O)[O-])s1	1.63%
CCOc1cc(OCC)c(C(=O)CCC(=O)O)cc1OCC	-0.685%
c1ccc(-c2nc[nH]c2-c2ccccc2)cc1	-4.51%
Cn1c(=O)c2[nH]c(Br)nc2n(C)c1=O	0.35%
